{
  "source": "paper PMC5540273",
  "about": "(PLoS ONE, 2017)",
  "details_in_all_cases": "concentration: 1 μM, replicates: in singlicate, n = 1",
  "key": {"[1]": {"system": "AAK1"}, "[2]": {"system": "ABL1-nonphosphorylated"}, "[3]": {"system": "ABL1-phosphorylated"}, "[4]": {"system": "ABL2"}, "[5]": {"system": "ACVR1B"}, "[6]": {"system": "ACVR1"}, "[7]": {"system": "ACVR2A"}, "[8]": {"system": "ACVR2B"}, "[9]": {"system": "ACVRL1"}, "[10]": {"system": "T1, ADCK3", "T1 construct": "gene CABC1"}, "[11]": {"system": "ADCK4"}, "[12]": {"system": "AKT1"}, "[13]": {"system": "AKT2"}, "[14]": {"system": "AKT3"}, "[15]": {"system": "ALK"}, "[16]": {"system": "T2, AMPK-alpha1", "T2 construct": "gene PRKAA1"}},
  "note": "Values joined by “and” are separate entries in the source; they are usually repeats but may differ in a detail not shown here. Equal entries are not always repeated. Where two headings read alike, the source gives them in different places.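 Further: KINOMEscan kinase panel screen.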",
  "data": [
    {"smiles": "NCCNS(=O)(=O)c1ccc(-c2ccnc3[nH]ccc23)cc1", "note": "[GSK977617]", "values": [
      {"measurement": "%Inh", "setting": "[1]; 1 µM", "value": "67% and 57%"},
      {"measurement": "%Inh", "setting": "[2]", "value": 0, "unit": "%"},
      {"measurement": "%Inh", "setting": "[3]; 1 µM", "value": "9% and 0%"},
      {"measurement": "%Inh", "setting": "[4]; 1 µM", "value": "22% and 1%"},
      {"measurement": "%Inh", "setting": "[5]; 1 µM", "value": "3% and 0%"},
      {"measurement": "%Inh", "setting": "[6]", "value": 0, "unit": "%"},
      {"measurement": "%Inh", "setting": "[7]", "value": 0, "unit": "%"},
      {"measurement": "%Inh", "setting": "[8]; 1 µM", "value": "2% and 0%"},
      {"measurement": "%Inh", "setting": "[9]", "value": 0, "unit": "%"},
      {"measurement": "%Inh", "setting": "[10]; 1 µM", "value": "0% and 6%"},
      {"measurement": "%Inh", "setting": "[11]; 1 µM", "value": "32% and 21%"},
      {"measurement": "%Inh", "setting": "[12]; 1 µM", "value": "77% and 66%"},
      {"measurement": "%Inh", "setting": "[13]; 1 µM", "value": "15% and 10%"},
      {"measurement": "%Inh", "setting": "[14]; 1 µM", "value": "88% and 83%"},
      {"measurement": "%Inh", "setting": "[15]; 1 µM", "value": "60% and 36%"},
      {"measurement": "%Inh", "setting": "[16]; 1 µM", "value": "50% and 38%"}
    ]},
    {"smiles": "CC(C)(CN)c1nc(-c2ccc(Cl)c(O)c2)c(-c2ccncc2)[nH]1.O=C(O)C(F)(F)F", "note": "[SB-477794]", "values": [
      {"measurement": "%Inh", "setting": "[1]", "value": 0, "unit": "%"},
      {"measurement": "%Inh", "setting": "[2]; 1 µM", "value": "96.1% and 94.7%"},
      {"measurement": "%Inh", "setting": "[3]; 1 µM", "value": "99.4% and 98.9%"},
      {"measurement": "%Inh", "setting": "[4]; 1 µM", "value": "92.4% and 89%"},
      {"measurement": "%Inh", "setting": "[5]; 1 µM", "value": "87% and 91.7%"},
      {"measurement": "%Inh", "setting": "[6]; 1 µM", "value": "96.5% and 93.4%"},
      {"measurement": "%Inh", "setting": "[7]; 1 µM", "value": "1% and 25%"},
      {"measurement": "%Inh", "setting": "[8]; 1 µM", "value": "91.9% and 91%"},
      {"measurement": "%Inh", "setting": "[9]; 1 µM", "value": "61% and 67%"},
      {"measurement": "%Inh", "setting": "[10]; 1 µM", "value": "7% and 17%"},
      {"measurement": "%Inh", "setting": "[11]; 1 µM", "value": "54% and 35%"},
      {"measurement": "%Inh", "setting": "[12]; 1 µM", "value": "5% and 25%"},
      {"measurement": "%Inh", "setting": "[13]; 1 µM", "value": "21% and 8%"},
      {"measurement": "%Inh", "setting": "[14]; 1 µM", "value": "34% and 100%"},
      {"measurement": "%Inh", "setting": "[15]; 1 µM", "value": "34% and 16%"},
      {"measurement": "%Inh", "setting": "[16]", "value": 0, "unit": "%"}
    ]},
    {"smiles": "COc1ccc(Nc2nccc(N3CCC(NC(=O)Nc4cccc(C(C)=O)c4)C3)n2)cc1", "note": "(stereo not drawn) [GSK1379731]", "values": [
      {"measurement": "%Inh", "setting": "[1]", "value": 0, "unit": "%"},
      {"measurement": "%Inh", "setting": "[2]", "value": 0, "unit": "%"},
      {"measurement": "%Inh", "setting": "[3]", "value": 0, "unit": "%"},
      {"measurement": "%Inh", "setting": "[4]", "value": 7, "unit": "%"},
      {"measurement": "%Inh", "setting": "[5]", "value": 0, "unit": "%"},
      {"measurement": "%Inh", "setting": "[6]", "value": 0, "unit": "%"},
      {"measurement": "%Inh", "setting": "[7]", "value": 0, "unit": "%"},
      {"measurement": "%Inh", "setting": "[8]", "value": 11, "unit": "%"},
      {"measurement": "%Inh", "setting": "[9]", "value": 0, "unit": "%"},
      {"measurement": "%Inh", "setting": "[10]", "value": 0, "unit": "%"},
      {"measurement": "%Inh", "setting": "[11]", "value": 11, "unit": "%"},
      {"measurement": "%Inh", "setting": "[12]", "value": 0, "unit": "%"},
      {"measurement": "%Inh", "setting": "[13]", "value": 0, "unit": "%"},
      {"measurement": "%Inh", "setting": "[14]", "value": 0, "unit": "%"},
      {"measurement": "%Inh", "setting": "[15]", "value": 15, "unit": "%"},
      {"measurement": "%Inh", "setting": "[16]", "value": 0, "unit": "%"}
    ]},
    {"smiles": "Cc1nnc(-c2ccc3occ(-c4ccc(C(C)O)cc4)c3c2)o1", "note": "(stereo not drawn)", "values": [
      {"measurement": "%Inh", "setting": "[1]", "value": 23, "unit": "%"},
      {"measurement": "%Inh", "setting": "[2]", "value": 64, "unit": "%"},
      {"measurement": "%Inh", "setting": "[3]", "value": 36, "unit": "%"},
      {"measurement": "%Inh", "setting": "[4]", "value": 8, "unit": "%"},
      {"measurement": "%Inh", "setting": "[5]", "value": 14, "unit": "%"},
      {"measurement": "%Inh", "setting": "[6]", "value": 15, "unit": "%"},
      {"measurement": "%Inh", "setting": "[7]", "value": 9, "unit": "%"},
      {"measurement": "%Inh", "setting": "[8]", "value": 27, "unit": "%"},
      {"measurement": "%Inh", "setting": "[9]", "value": 8, "unit": "%"},
      {"measurement": "%Inh", "setting": "[10]", "value": 0, "unit": "%"},
      {"measurement": "%Inh", "setting": "[11]", "value": 0, "unit": "%"},
      {"measurement": "%Inh", "setting": "[12]", "value": 17, "unit": "%"},
      {"measurement": "%Inh", "setting": "[13]", "value": 0, "unit": "%"},
      {"measurement": "%Inh", "setting": "[14]", "value": 4, "unit": "%"},
      {"measurement": "%Inh", "setting": "[15]", "value": 0, "unit": "%"},
      {"measurement": "%Inh", "setting": "[16]", "value": 0, "unit": "%"}
    ]},
    {"smiles": "CN1c2ccc(CNc3ccc(F)cc3)cc2-c2c(cnn2C)S1(=O)=O", "values": [
      {"measurement": "%Inh", "setting": "[1]", "value": 0, "unit": "%"},
      {"measurement": "%Inh", "setting": "[2]", "value": 21, "unit": "%"},
      {"measurement": "%Inh", "setting": "[3]", "value": 0, "unit": "%"},
      {"measurement": "%Inh", "setting": "[4]", "value": 0, "unit": "%"},
      {"measurement": "%Inh", "setting": "[5]", "value": 0, "unit": "%"},
      {"measurement": "%Inh", "setting": "[6]", "value": 0, "unit": "%"},
      {"measurement": "%Inh", "setting": "[7]", "value": 1, "unit": "%"},
      {"measurement": "%Inh", "setting": "[8]", "value": 0, "unit": "%"},
      {"measurement": "%Inh", "setting": "[9]", "value": 0, "unit": "%"},
      {"measurement": "%Inh", "setting": "[10]", "value": 2, "unit": "%"},
      {"measurement": "%Inh", "setting": "[11]", "value": 5, "unit": "%"},
      {"measurement": "%Inh", "setting": "[12]", "value": 0, "unit": "%"},
      {"measurement": "%Inh", "setting": "[13]", "value": 0, "unit": "%"},
      {"measurement": "%Inh", "setting": "[14]", "value": 0, "unit": "%"},
      {"measurement": "%Inh", "setting": "[15]", "value": 8, "unit": "%"},
      {"measurement": "%Inh", "setting": "[16]", "value": 0, "unit": "%"}
    ]},
    {"smiles": "O=c1cc(N2CCOCC2)nc2n(Cc3cccc(F)c3)ccn12", "note": "[GSK2297430]", "values": [
      {"measurement": "%Inh", "setting": "[1]", "value": 5, "unit": "%"},
      {"measurement": "%Inh", "setting": "[2]", "value": 0, "unit": "%"},
      {"measurement": "%Inh", "setting": "[3]", "value": 0, "unit": "%"},
      {"measurement": "%Inh", "setting": "[4]", "value": 2, "unit": "%"},
      {"measurement": "%Inh", "setting": "[5]", "value": 0, "unit": "%"},
      {"measurement": "%Inh", "setting": "[6]", "value": 1, "unit": "%"},
      {"measurement": "%Inh", "setting": "[7]", "value": 6, "unit": "%"},
      {"measurement": "%Inh", "setting": "[8]", "value": 0, "unit": "%"},
      {"measurement": "%Inh", "setting": "[9]", "value": 14, "unit": "%"},
      {"measurement": "%Inh", "setting": "[10]", "value": 9, "unit": "%"},
      {"measurement": "%Inh", "setting": "[11]", "value": 0, "unit": "%"},
      {"measurement": "%Inh", "setting": "[12]", "value": 0, "unit": "%"},
      {"measurement": "%Inh", "setting": "[13]", "value": 9, "unit": "%"},
      {"measurement": "%Inh", "setting": "[14]", "value": 0, "unit": "%"},
      {"measurement": "%Inh", "setting": "[15]", "value": 8, "unit": "%"},
      {"measurement": "%Inh", "setting": "[16]", "value": 5, "unit": "%"}
    ]}
  ]
}
